Assay results published in PubChem BioAssay (Tox21).
Results filed as inconclusive are left out. The source made the active and inactive calls. The call rests on the fitted dose curve; in most records, active means well fitted activation curve with a large enough effect in the signal ratio in the repeat runs (not every such curve was filed as active); inconclusive means weak or mixed curves, or effect the other way; inactive means flat fitted curve, though single readings scatter; the % refers to the signal ratio.

Biological target: Estrogen receptor beta (Homo sapiens) (UniProt Q92731)
Sequence (Q92731 whole entry, looked up): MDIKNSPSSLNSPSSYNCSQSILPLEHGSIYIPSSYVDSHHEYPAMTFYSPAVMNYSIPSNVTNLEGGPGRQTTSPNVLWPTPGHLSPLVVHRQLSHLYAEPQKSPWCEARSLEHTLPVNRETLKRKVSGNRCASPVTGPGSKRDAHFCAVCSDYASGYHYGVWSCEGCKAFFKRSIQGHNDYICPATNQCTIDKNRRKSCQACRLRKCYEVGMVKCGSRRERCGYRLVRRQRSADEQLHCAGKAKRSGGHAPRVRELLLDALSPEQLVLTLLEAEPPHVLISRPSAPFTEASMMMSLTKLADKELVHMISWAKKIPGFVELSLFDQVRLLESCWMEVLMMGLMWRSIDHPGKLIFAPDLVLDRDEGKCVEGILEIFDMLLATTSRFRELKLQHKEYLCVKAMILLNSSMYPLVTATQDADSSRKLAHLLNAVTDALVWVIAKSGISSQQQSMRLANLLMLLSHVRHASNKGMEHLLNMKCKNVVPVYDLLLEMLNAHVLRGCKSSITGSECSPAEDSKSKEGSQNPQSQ
Experiment: qHTS assay to identify small molecule agonists of the estrogen receptor beta (ER-beta) signaling pathway (AID 1259377)
Settings: ER-beta-UAS-bla HEK293T, beta-lactamase FRET ratio, 16 h; series mostly up to 92.4 µM; activation: at the top concentration
Description: U.S. Tox21 Program National Center for Advancing Translational Sciences [NCATS] NIH Chemical Genomics Center [NCGC] U.S. Environmental Protection Agency [EPA] National Institutes of Environmental Health Sciences [NIEHS] National Toxicology Program [NTP] U.S. Food and Drug Administration [FDA] Tox21 Assay Overview: Estrogen receptor (ER), a nuclear hormone receptor, plays an important role in development, metabolic homeostasis and reproduction. Two subtypes of ER, ER-alpha and ER-beta, have similar expression patterns with some uniqueness in both types. Endocrine disrupting chemicals (EDCs) and their interactions with steroid hormone receptors like ER causes disruption of normal endocrine function. To identify the compounds that activate ER signaling, an ER beta-UAS-bla GripTite cell line (Life technologies, Madison, WI, USA) containing a beta-lactamase reporter gene under the control of an Upstream Activator Sequence (UAS) was used to screen Tox21 10K compound library.
Tox21 Assay Protocol Summary: ER-beta-UAS-bla HEK293T cells were dispensed at 2,000 cells/5 uL of assay medium containing 2% charcoal stripped FBS per well into black wall/clear-bottom 1536-well plates using a Multidrop Combi (ThermoFisher Scientific, Waltham, MA) dispenser. After the assay plates were incubated at a 37C and 5% CO2 for 6 hr, 23 nL of compounds dissolved in DMSO, positive controls or DMSO only was transferred to the assay plate by a Pintool station (Kalypsys, San Diego, CA). The plates were incubated at 37C and 5% CO2 for 16 hr. Then 1 uL of LiveBLAzerTM B/G FRET substrate was added using a BioRAPTR FRD (Flying Reagent Dispenser, Aurora Discovery, San Diego, CA). After the plates were incubated at room temperature for 2 hours, fluorescence intensity was measured by an Envision plate reader (PerkinElmer, Shelton, CT).
On the % scale 0 is the no-effect control and ±100 the full control effect.

Structure (SMILES)	activation
O=P(O)(Oc1ccccc1)Oc1ccccc1	-1.21% (inactive)
O=C(N[C@H]1CN2CCC1CC2)c1cc2ccoc2cn1	5.17% (inactive)
O=[N+]([O-])c1cc(Cl)c(Cl)c(Cl)c1	-0.613% (inactive)
c1cc[c]([Hg][c]2ccccc2)cc1	-3.42% (inactive)
CCC/C(=N\OCC)C1=C(O)CC(CC(C)SCC)CC1=O (stereo not given)	3.04% (inactive)
CCOC(=O)C1(c2ccccc2)CCN(CCc2ccc(N)cc2)CC1	1.21% [at 42.5 µM] (inactive)
CC(C)(C)OC(=O)c1ncn2c1[C@@H]1CCCN1C(=O)c1c(Br)cccc1-2	-0.473% [at 42.5 µM] (inactive)
O=CNC(N1CCN(C(NC=O)C(Cl)(Cl)Cl)CC1)C(Cl)(Cl)Cl (stereo not given)	0.0518% (inactive)
O=C(Nc1ccccc1)N(Cc1ccc(Cl)cc1)C1CCCC1	-2.6% (inactive)
CC1(C)C(=O)NC(=O)NC1=O	-0.352% (inactive)
CC(C=O)Cc1ccc2c(c1)OCO2 (stereo not given)	4.46% (inactive)
COc1cc(OC)nc(Oc2cccc(Oc3nc(OC)cc(OC)n3)c2C(=O)O)n1	1.43% (inactive)
Cc1ncc2n1-c1ccc(Cl)cc1C(c1ccccc1F)=NC2	1.44% [at 42.5 µM] (inactive)
COC(=O)c1ccccc1S(=O)(=O)NC(=O)Nc1nc(C)cc(C)n1	0.0369% (inactive)
O=NN1CCCCC1	0.131% (inactive)
N#CC(CCc1ccc(Cl)cc1)(Cn1cncn1)c1ccccc1 (stereo not given)	-8.43% (inactive)
CNC(=O)Oc1ccccc1C1OCCO1	-0.214% (inactive)
C[C@@H]1CN(C2CCC(C#N)(c3ccc(F)cc3)CC2)CC[C@]1(C(=O)O)c1ccccc1 (stereo not given in full)	5.27% [at 42.5 µM] (inactive)
OC(Cn1cncn1)(c1ccc(F)cc1)c1ccccc1F (stereo not given)	2.73% (inactive)
CCS(=O)(=O)C(C)(C)S(=O)(=O)CC	0.788% [at 42.5 µM] (inactive)

Structure (SMILES)	activation
c1cc2c(c(N3CCNCC3)c1)OCCO2	0.234% [at 42.5 µM] (inactive)
O=c1oc2ccccc2c(O)c1C1CCCc2ccccc21 (stereo not given)	0.095% (inactive)
Nc1ccccc1Cl	0.417% (inactive)
NC(=S)C(N)=S	-1.86% (inactive)
CCCCc1ccc(O)cc1	2.32% (inactive)
C=CC1CC=CCC1 (stereo not given)	1.2% (inactive)
CCC(Cl)[N+](=O)[O-] (stereo not given)	-2.59% (inactive)
ClC(Cl)(Cl)C(Cl)(Cl)Cl	2.15% (inactive)
CCOC(=O)CP(=O)(OCC)OCC	11.5% (inactive)
NC1=NC(=O)C(c2ccccc2)O1 (stereo not given)	3.31% [at 42.5 µM] (inactive)
COc1cc(C[C@@H](C)N)c(OC)cc1C	0.247% (inactive)
Nc1cnn(-c2ccccc2)c(=O)c1Cl	7.48% (inactive)
CCN(CC)c1nc(C)cc(OP(=S)(OC)OC)n1	-0.014% (inactive)
CC(=O)CC(c1ccc(Cl)cc1)c1c(O)c2ccccc2oc1=O (stereo not given)	-0.545% (inactive)
CC(N)=S	1.27% (inactive)
COc1cc(OC)nc(NC(=O)NS(=O)(=O)c2ncccc2C(=O)N(C)C)n1	2.65% (inactive)
N#CC(Cl)(Cl)Cl	-2.63% (inactive)
CC1CCCCC1NC(=O)Nc1ccccc1 (stereo not given)	5.31% (inactive)
CN/C(=N\[N+](=O)[O-])NCC1CCOC1 (stereo not given)	2.27% (inactive)
COc1ncc(F)c2nc(S(=O)(=O)Nc3c(F)cccc3F)nn12	-0.591% [at 42.5 µM] (inactive)
